Screening data from PubChem BioAssay.
Hits are enriched below; roughly 7.4% of the tested compounds scored in any of these assays.
SMN2 splice enh – enhancers of SMN2 splice variant expression. HEK293 SMN2-luciferase splicing reporter, luminescence, 30-36 h. Potency, µM (top dose mostly 46.1 µM), without a hit: at the highest dose activity change, positive = activation, most hits filed as activators. 2.8% of 210,000 active. AID 1458; note: % of control where 0% means no effect; nearly all actives have a fitted effect of over 55% in size
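HEK293 cells carry an SMN2 minigene-luciferase reporter in which exon 7 inclusion puts luciferase in frame. Cells were seeded at 2000 cells/well, attached for 10-12 hours, then exposed to compounds for 30-36 hours at 37C before ONE-Glo luminescence.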
Rab9 promoter act – activates the Rab9 promoter; Huh7 Rab9 promoter-luciferase reporter, luminescence, 24 h; Potency, µM (highest dose often 9.22 µM), for the others: at the highest dose activation, negative = inhibition, hits mostly activators; AID 485297; 2.8% of 320,000 active; note: % of control where 0% means no effect; nearly all actives have a fitted effect of over 60% in size
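Steps: seed 1500 Huh7 Rab9-luc cells per well, rest 2 h at 37 °C; add compound in DMSO; incubate 24 h; add luciferase reagent, 10 min ambient; read luminescence.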
NPC1 promoter act – NPC1 promoter activation; Huh7 NPC1 promoter luciferase reporter, 24 h; Potency, µM (top dose mostly 9.22 µM), for inactives: at the top dose activation, most hits filed as activators; 2.4% of 320,000 active; AID 485313; note: % of control where 0% means no effect; nearly all actives have a fitted effect of over 60% in size
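NPC1 promoter–luciferase Huh7 cells; 24 h compound; luminescence.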
ELG1 genotoxic – induces genotoxicity in HEK293T cells with luciferase-tagged ELG1. HEK293T ELG1-luciferase reporter, luminescence, 16 h. Potency, µM (top dose mostly 46 µM), without a hit: at the highest dose activity change, positive = activation, hits mostly activators. 1.3% of 330,000 active. AID 504466; note: % of control where 0% means no effect; nearly all actives have a fitted effect of over 60% in size
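After overnight (16 hr) compound treatment at 37 °C, ELG1-luciferase HEK293T cells were lysed with ONE-Glo; luminescence quantified 30 min later at room temperature.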
FLuc modulator – counter-screen for miR-21 project: firefly luciferase inhibitors or activators. purified FLuc, Km substrates, luminescence inhibition. Potency, µM (doses to about 57.5 µM), without a hit: at the highest dose activity change, negative = inhibition, usual class: inhibitors. 6.9% of 360,000 active;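 note: plate controls were vehicle for no effect and reference inhibitor for full effect; nearly all actives have a fitted effect of over 55% in size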
Target sequence (P08659 whole entry, looked up): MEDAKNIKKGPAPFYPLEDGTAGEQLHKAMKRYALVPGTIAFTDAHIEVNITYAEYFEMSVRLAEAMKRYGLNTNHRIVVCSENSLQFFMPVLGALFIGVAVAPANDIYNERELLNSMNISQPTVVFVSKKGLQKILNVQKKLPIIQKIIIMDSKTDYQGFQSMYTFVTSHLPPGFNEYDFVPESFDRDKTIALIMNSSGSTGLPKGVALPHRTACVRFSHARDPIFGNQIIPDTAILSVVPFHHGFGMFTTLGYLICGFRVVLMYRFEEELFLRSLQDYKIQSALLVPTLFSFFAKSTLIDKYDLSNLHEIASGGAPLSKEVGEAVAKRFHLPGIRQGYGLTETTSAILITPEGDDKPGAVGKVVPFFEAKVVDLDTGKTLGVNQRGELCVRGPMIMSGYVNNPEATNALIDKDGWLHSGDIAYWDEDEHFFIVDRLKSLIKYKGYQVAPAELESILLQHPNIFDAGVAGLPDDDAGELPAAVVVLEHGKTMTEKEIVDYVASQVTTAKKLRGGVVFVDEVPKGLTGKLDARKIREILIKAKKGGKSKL
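Purified P. pyralis luciferase (10nM final) with 10uM D-luciferin and 10uM ATP (Km levels) in 50mM Tris acetate pH 7.5, 10mM Mg acetate, 0.01% Tween-20, 0.05% BSA; qHTS 6-point titration, ~60 µM downward; luminescence read.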
* marks the source's active call; other numbers are inactive results; ? = inconclusive; · = not tested or not shown. Calls come from the whole dose curve; as a rule, active = well fitted curve in the direction sought with a large enough effect; inconclusive = small, poorly fitted or top-dose-only effect, or another doubt; inactive = no such curve, though single readings can be large; an effect the other way counts as inactive or inconclusive. Potency is the fitted concentration of half-maximal effect.

SMILES	SMN2 splice enh	Rab9 promoter act	NPC1 promoter act	ELG1 genotoxic	FLuc modulator
O=C(NNC(=O)c1ccccc1-n1cccc1)c1ccc(Cl)nc1	·	-1%	-4%	3%	2%
Cc1cc(C(=O)COC(=O)c2n[nH]c(=O)c3ccccc23)c(C)n1C	·	24%	16%	?	1.7µM*
C[C@H](CO)N1C[C@H](C)[C@@H](CN(C)Cc2ccccc2)Oc2ccc(NC(=O)Cn3cnnn3)cc2C1=O	·	·	·	3%	·
CC(Oc1ccc(Cl)cc1Cl)c1nc(-c2ccc(NC(=O)c3ccco3)cc2)no1 (stereo not drawn)	-39%	?	29%	?	15µM*
COc1ccccc1/C=N/NC(=O)c1ccc(Br)cc1	7%	1%	-3%	-5%	13µM*
O=C(Nc1ccc(OCc2ccccc2Cl)cc1)c1cccnc1	·	1%	-3%	2%	?
CCCNC(=O)CSc1nnc(-c2ccccc2Br)n1-c1cccc(C(F)(F)F)c1	·	-2%	0%	-3%	-22%
CC1CCC(NC(=O)c2cc3c(s2)CCCC3)CC1 (stereo not drawn)	·	?	?	?	12µM*
O=C(/C=C/c1ccccc1)c1ccccn1	-11%	?	?	19%	1.3µM*
COc1ccc(CCN(C)C(=O)c2ccc(COc3ccccc3)o2)cc1OC	·	11%	-2%	0%	3%
CNS(=O)(=O)c1cc(-c2nnc(Nc3ccc(NC(C)=O)cc3)c3ccccc23)ccc1C	·	4%	0%	-5%	?
CCCCCc1nc2c(c(=O)c3ccccc3n2C)c(=O)n1Cc1ccc(OC)cc1	·	-1%	-6%	-3%	-1%
CCCN(CCC)C(=O)c1cc(S(=O)(=O)N2CCCCC2)c[nH]1	·	-4%	-12%	1%	0%
O=C(c1ccc2nc(Cc3cccc(Cl)c3)oc2c1)N1CCOCC1	·	?	?	?	17µM*
CCC1=C2CC[C@H]3C(=O)N(CC(=O)OC)C(=O)[C@H]3[C@H]2[C@@]2(C)C(=O)N(CC3CC3)C(=O)N2C1=O	6%	·	·	·	·
COc1cc2c(cc1NC(=O)COc1ccccc1OC)oc1ccccc12	6%	-4%	13%	?	3%
COc1ccccc1N1CCN(c2nc(-c3ccccc3)cc(C(F)(F)F)n2)CC1	-12%	0%	-1%	-4%	0%
O=C(c1nc2ccccc2s1)N1CCSCC1	10%	?	23%	18µM*	?
CC1CCCN(c2ncnc3c2cnn3-c2ccccc2)C1 (stereo not drawn)	·	0.14µM*	0.35µM*	?	0.19µM*
Nn1c(SCC(=O)Nc2ccccc2Oc2ccccc2)nnc1C1CC1	·	-4%	-2%	0%	-2%
COc1ccc(-c2cc(-c3c(O)c(OC)c4occc4c3OC)[nH]n2)cc1	-35%	3%	-1%	-2%	17µM*
CCCCNS(=O)(=O)c1ccc2nc(-c3cccnc3)cc(C(=O)NCC(OC)OC)c2c1	·	-7%	2%	8%	0%
COc1cccc(NC(=O)Nc2ccc(CC(=O)O)cc2)c1	-8%	2%	-7%	1%	19µM*
COc1ccc(-c2nc(-c3ccc(Br)cc3)no2)c(OC)c1	7.1µM*	·	·	·	1.2µM*
O=C(Nc1ccc(Cl)cc1)Nc1ccc2c(c1)OCO2	·	1.8µM*	1.1µM*	4.1µM*	2.1µM*
SMILES	SMN2 splice enh	Rab9 promoter act	NPC1 promoter act	ELG1 genotoxic	FLuc modulator
Cc1oc(-c2ccccc2Cl)nc1CS(=O)(=O)CC(=O)NCc1ccc(F)cc1	-14%	·	·	·	-12%
CCN(CC)c1ccc(NC(=O)Nc2ccccc2)cc1	·	3.2µM*	0.89µM*	10µM*	0.95µM*
COc1ccc(OC)c(NC(=O)c2cc3cccc(OC)c3oc2=O)c1	7%	·	·	·	-1%
CCOC(=O)N1CCN(c2nc(-c3ccccc3)c3ccccc3n2)CC1	·	-7%	-3%	-3%	0%
CCCCNC(=O)CSc1nc2nc(C)c(Cc3ccccc3C)c(C)n2n1	8%	·	·	·	0%
COc1nc(-c2ccc(C)cc2)ccc1-c1noc(-c2ccco2)n1	-8%	?	?	?	19µM*
COc1ccc2cc(/C(C)=N/NC(=O)C3CC3)ccc2c1	16µM*	2.8µM*	2.5µM*	18µM*	2.4µM*
CS(=O)(=O)N1CCC[C@@]2(CCN(C(=O)Nc3ccccc3)C2)C1	2%	·	·	·	·
Cc1ccccc1-n1ncc2c1CC(C)(C)CC2NC(=O)CCC(F)(F)F (stereo not drawn)	·	-1%	-1%	3%	-2%
COC(=O)CSc1nc2ccccc2o1	-9%	-2%	0%	-1%	?
COc1ccc(N2CCN(C(=O)c3cn(C)c4ccc(S(=O)(=O)N(C)C5CCCCC5)cc4c3=O)CC2)cc1	-6%	·	·	·	-17%
COc1ccccc1C(=O)N/N=C/c1c[nH]c2ccccc12	·	13%	19%	5%	17µM*
O=C1C2C3C=CC(C4CC34)C2C(=O)N1c1ccc2c(c1)OCO2 (stereo not drawn)	-20%	5%	7%	0%	21µM*
COc1cccc(-c2nnc(SCc3nc4ccccc4s3)n2C)c1	2%	0%	9%	15%	?
COc1ccc(-c2nnc(SCc3ccccc3F)o2)cc1	11µM*	1.4µM*	1.3µM*	1µM*	1.5µM*
COc1ccc(/C=C/C(=O)Nc2ccccc2C(=O)O)cc1	4µM*	3.2µM*	0.45µM*	?	0.43µM*
O=C(CCC(=O)N1CCOc2ccccc21)Nc1ccccc1Cl	·	1%	2%	-10%	1%
COC(=O)c1ccc(NC(=O)NC2CCCCC2)cc1	13µM*	16%	?	17%	?
Cc1ccc(N=Nc2cc(C)ccc2O)c(C)c1	·	?	?	?	4.8µM*
NNC(=O)c1ccc(OCC2CC(c3ccc(Cl)cc3)=NO2)cc1 (stereo not drawn)	·	-3%	16%	?	8.5µM*
O=C(Nc1ccc(F)cc1)c1cccc(C(=O)Nc2ccc(F)cc2)c1	·	7%	4%	10%	-1%
CC(C)N1CN=C(Nc2nc3ccccc3o2)NC1	?	?	17%	-9%	?
Cc1ccc(SCc2nc3ccccc3[nH]2)cc1	?	?	2.2µM*	12%	6µM*
Cn1ccnc1SCc1ccc([N+](=O)[O-])cc1	5%	1%	1%	0%	-4%
O=C(Nc1cccc(Cl)c1)c1cccc(N2C(=O)C3CC=CCC3C2=O)c1 (stereo not drawn)	·	-3%	0%	-21%	-19%
SMILES	SMN2 splice enh	Rab9 promoter act	NPC1 promoter act	ELG1 genotoxic	FLuc modulator
CCOc1ccc(NC(=NCc2ccc3c(c2)OCO3)SC2CC(=O)N(c3ccccc3)C2=O)cc1 (stereo not drawn)	19%	2%	-4%	5%	10%
CCc1ccccc1NC(=O)C1CCN(C(=O)N2CC(C)Oc3ccc(Cl)cc32)CC1 (stereo not drawn)	·	·	·	·	0%
Cc1ccc(C(=O)Nc2nc3ccc(S(=O)(=O)N4CCCC4)cc3s2)cc1	·	·	·	·	-5%
CCN1CCc2[nH]c3ccccc3c2C1	·	1%	-4%	-4%	0%
c1ccc(-c2noc(-c3cccc4ccccc34)n2)nc1	16µM*	28%	?	?	0.76µM*
Oc1c(Br)cc(Cl)cc1C=Nc1ccc(N2CCOCC2)cc1	·	-6%	0%	-5%	17µM*
CSCC[C@H](NC(=O)[C@H](Cc1ccccc1)n1c(=O)[nH]c2ccccc2c1=O)C(=O)N[C@@H](Cc1ccccc1)C(=O)O	·	-1%	-4%	0%	3%
